High-throughput results from PubChem BioAssay.
A selection: hits, their analogues and other compounds. The true share with any hit is near 2%.
ABCB6 inh 2: inhibitors of human ABC transporter ABCB6; Q9NP58; K562-ABCB6 porphyrin accumulation, flow cytometry, 1 h; hits give low values; fluorescence ratio to DMSO, % at 10 µM; 360,000 tested, 0.19% active; AID 602162;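 active = fluorescence ratio to DMSO below 75%, the collection mean minus 3 SD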;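 note: signal is porphyrin accumulated inside mitochondria; lower ratio means ABCB6 inhibition with less porphyrin fluorescence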
PG9 binder: binds the HIV-1 gp120 antibody PG9; 360,000 tested, 0.43% active; inhibition, % at 6.7 µM; TR-FRET gp120-PG9 antibody binding; in the data active = inhibition above about 8.5%
NR1D1 modulator: modulates human Rev-erb alpha binding to DNA; Rev-erbα–FITC-DNA binding, fluorescence polarization, 90 min; activity, % at 10 µM; 370,000 tested, 0.79% active; AID 1259318;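 active = activity above about 14%, limit read from the data; passing the limit was not always enough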
Granule exo inh: blocks lytic granule exocytosis. AID 651702. inhibition, % at 10 µM. TALL-104 LAMP-1 surface exposure, flow cytometry; cells stimulated with thapsigargin and PMA. 360,000 tested, 0.66% active;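 active = inhibition above about 55%, limit read from the data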
VLA-4 inh: inhibition in a human VLA-4 binding assay; P13612; VLA-4 expressing cells, ligand binding flow cytometry; inhibition, % (about 7 µM as worked out from the volumes in the protocol); 330,000 tested, 0.2% active; AID 2557; in the data active = inhibition above about 50%
Target sequence (P13612 whole entry, looked up): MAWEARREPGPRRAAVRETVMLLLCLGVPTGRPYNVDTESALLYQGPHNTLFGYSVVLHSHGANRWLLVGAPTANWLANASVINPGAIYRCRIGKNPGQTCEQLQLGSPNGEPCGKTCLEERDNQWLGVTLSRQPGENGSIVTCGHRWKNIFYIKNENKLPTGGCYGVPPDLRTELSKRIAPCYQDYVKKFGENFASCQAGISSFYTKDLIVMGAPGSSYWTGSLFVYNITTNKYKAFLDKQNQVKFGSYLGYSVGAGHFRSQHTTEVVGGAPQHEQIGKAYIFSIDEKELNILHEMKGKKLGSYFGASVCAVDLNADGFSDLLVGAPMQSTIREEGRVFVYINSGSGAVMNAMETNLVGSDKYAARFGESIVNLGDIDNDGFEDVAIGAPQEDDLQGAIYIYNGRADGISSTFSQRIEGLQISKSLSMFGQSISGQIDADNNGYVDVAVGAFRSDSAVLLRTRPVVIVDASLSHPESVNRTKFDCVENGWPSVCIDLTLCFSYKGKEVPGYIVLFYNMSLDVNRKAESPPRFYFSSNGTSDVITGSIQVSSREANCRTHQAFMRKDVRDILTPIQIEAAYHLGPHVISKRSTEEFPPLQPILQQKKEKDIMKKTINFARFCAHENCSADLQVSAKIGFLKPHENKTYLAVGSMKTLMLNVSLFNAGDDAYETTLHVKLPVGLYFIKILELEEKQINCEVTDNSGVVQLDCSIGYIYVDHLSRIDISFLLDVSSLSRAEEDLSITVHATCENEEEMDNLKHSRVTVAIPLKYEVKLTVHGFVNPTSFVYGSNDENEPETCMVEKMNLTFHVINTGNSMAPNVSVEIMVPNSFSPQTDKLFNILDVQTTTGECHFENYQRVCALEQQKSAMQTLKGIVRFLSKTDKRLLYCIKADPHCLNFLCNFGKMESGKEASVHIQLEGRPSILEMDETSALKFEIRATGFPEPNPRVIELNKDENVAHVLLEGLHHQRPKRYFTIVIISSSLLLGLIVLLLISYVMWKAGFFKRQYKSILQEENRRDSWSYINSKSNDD
Rev-erbA confirm: confirmation of modulators of human Rev-erb alpha DNA binding | shares compounds with NR1D1 modulator | 3,000 tested, 61% active | Rev-erb alpha FITC-DNA binding, fluorescence polarization, 90 min | activation, % at 25 µM | AID 1259319;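 active = activation at or above a set limit, or at least 3 SD above the negative control mean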
RORg counter: RORgamma DNA-binding activity, dose-response counter-screen. 910 tested, 8% active. IC50, µM. purified RORgamma protein-FITC-DNA binding, fluorescence polarization. shares compounds with NR1D1 modulator;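 active = Compounds whose fitted half-maximal concentration for disrupting protein-DNA binding is below 10 micromolar; the record names Rev-erb in its text, so the target is in doubt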
Large screens that a line does not name were inactive (follow-up assays come after a bar, where shown).

CC(=O)c1ccc(NC(=O)COC(=O)c2ccccc2Sc2ccccc2C#N)cc1	NR1D1 modulator 55 | Rev-erbA confirm 31 | RORg counter inactive
COc1ccc(C2=NN(C(=O)CSc3ncccn3)C(c3ccc(C)cc3)C2)cc1 (configuration not stated)	none
N#Cc1cc2c(nc1SCc1ccncc1)CCC2	none
COc1cccc(-c2nc(CS(=O)(=O)CC(=O)NCc3ccc(Cl)cc3)c(C)o2)c1	NR1D1 modulator 29 | Rev-erbA confirm 32 | RORg counter inactive
Nc1[nH]c(C(=O)c2ccccc2)c(-c2ccc(Cl)cc2Cl)c1C(=O)c1cccs1	none (no result: ABCB6 inh 2, PG9 binder, Granule exo inh, VLA-4 inh)
O=C1CC(c2cccc(Cl)c2)Cc2nc(N3CCN(c4ccccc4)CC3)ncc21 (configuration not stated)	NR1D1 modulator 37 | Rev-erbA confirm 19
O=C(OCc1cn(Cc2cccc(F)c2F)nn1)N1CCCC1	none (no result: ABCB6 inh 2, PG9 binder, Granule exo inh, VLA-4 inh)
CC(=O)Nc1cccc(OCc2cnc(Cl)s2)c1	none
Cc1cc2cc3c(cc2nc1SCC(=O)O)OCCO3	none
O=C1CC(c2ccccc2)Cc2nc(N3CCc4ccccc43)ncc21 (configuration not stated)	NR1D1 modulator 30 | Rev-erbA confirm 23
COC(=O)[C@H](C(C)C)N(Cc1cn(Cc2ccccc2)nn1)S(=O)(=O)c1ccc(F)cc1Br	none (no result: ABCB6 inh 2, PG9 binder, Granule exo inh, VLA-4 inh)
CC(=O)c1cc(C#N)c(NCc2cc(-c3ccccc3)no2)nc1C	NR1D1 modulator 26 | Rev-erbA confirm 18
O=C(NC1CCCC1)C(c1ccco1)N(Cc1ccccc1)C(=O)c1csnn1 (configuration not stated)	none
COCc1cc(N2CCN(C(=O)OC(C)(C)C)C[C@@H]2C)ccc1N1CCN(Cc2ccccc2)[C@@H](C)C1	none (no result: ABCB6 inh 2, Granule exo inh, VLA-4 inh)
C[C@H]1[C@@H](OC(=O)NCc2cccc(Cl)c2)CC[C@@]23CCCN2C(=O)CCC[C@@H]13	none (no result: ABCB6 inh 2, PG9 binder, Granule exo inh, VLA-4 inh)
CCOC(=O)N1CCN(C(=O)CN(C)S(=O)(=O)c2ccc(F)cc2)CC1	none
COC(=O)[C@H](CC(C)C)N(Cc1cn(CC2CCCCC2)nn1)S(=O)(=O)c1ccccc1Br	none (no result: ABCB6 inh 2, PG9 binder, Granule exo inh, VLA-4 inh)
Cn1c(=O)c2c(SCC(=O)Nc3ccccc3F)nc(-c3ccccc3F)nc2n(C)c1=O	NR1D1 modulator 26 | Rev-erbA confirm inactive
Cc1cc(=O)oc2cc(OCC(=O)Nc3ccc(S(=O)(=O)N(C)C)cc3)ccc12	NR1D1 modulator 23.2 | Rev-erbA confirm 30.3 | RORg counter inactive
COc1ccc(-n2nc(C(=O)NCC(=O)Nc3cc(Cl)c(OC)cc3OC)c3ccccc3c2=O)cc1	NR1D1 modulator 53 | Rev-erbA confirm 50 | RORg counter inactive
Cc1c(C2N3CC4(C)CN2CC(C)(C3)C4=O)c2ccccc2n1C (configuration not stated)	NR1D1 modulator 42 | Rev-erbA confirm 69 | RORg counter inactive
O=c1c2ccccc2c(-c2ccccc2)nn1-c1cc(Cl)cc(Cl)c1	NR1D1 modulator 31 | Rev-erbA confirm inactive
Cn1c(SCC(=O)Nc2cccc(Br)c2)nnc1-c1cc2ccccc2o1	NR1D1 modulator 42 | Rev-erbA confirm 60
CC(C)(C)c1ccc(S(=O)(=O)N2CCC(C(=O)NCCC3=CCCCC3)CC2)cc1	none (no result: ABCB6 inh 2, PG9 binder, Granule exo inh, VLA-4 inh)
Cc1ccsc1C(=O)NNC(=O)c1cccc(S(=O)(=O)N2CCCC2)c1	NR1D1 modulator 18 | Rev-erbA confirm inactive
COc1cc(-c2cc(-c3ccc(N)cc3)[nH]c(=O)c2C#N)cc(OC)c1OC	NR1D1 modulator 25 | Rev-erbA confirm inactive
Cn1c2ccccc2c(=O)c2cc(C#Cc3ccsc3)ccc21	NR1D1 modulator 22 | Rev-erbA confirm inactive
COc1ccccc1NC(=O)c1oc2ccccc2c1NC(=O)c1cc(OC)c(OC)c(OC)c1	NR1D1 modulator 100 | Rev-erbA confirm 69 | RORg counter inactive
COc1cccc(CNc2nc3ccc(C)cc3n3cnnc23)c1	NR1D1 modulator 26 | Rev-erbA confirm inactive
COc1ccc(C=NN(C)C(=O)Nc2cccc(Cl)c2)cc1OC	none (no result: ABCB6 inh 2, Granule exo inh, VLA-4 inh)
COC(=O)C1CN(Cc2ccc(Cl)cc2)CCS(=O)(=O)N1Cc1cn(Cc2ccc(OC)cc2)nn1 (configuration not stated)	none (no result: ABCB6 inh 2, PG9 binder, Granule exo inh, VLA-4 inh)
COC[C@@H]1CCCN1c1cccc2c1S(=O)(=O)N1CC[C@H](C1)O2	none (no result: ABCB6 inh 2, PG9 binder, Granule exo inh, VLA-4 inh)
CCc1ccc(NC(=O)CCc2nc3sc4c(c3c(=O)[nH]2)CCCC4)cc1	NR1D1 modulator 19 | Rev-erbA confirm inactive
C[C@H](c1ccccc1)N1C[C@@H](COCc2ccccc2)Oc2cc(N3CC[C@@H](O)C3)ccc2S1(=O)=O	none (no result: VLA-4 inh)
COc1ccc(-n2nc(C(=O)NCC(=O)Nc3ccccn3)c3ccccc3c2=O)cc1Cl	NR1D1 modulator 66 (no result: VLA-4 inh) | Rev-erbA confirm 45 | RORg counter inactive
Cc1cccc(C(O)c2ncc(-c3ccccc3Cl)[nH]2)c1C (configuration not stated)	none (no result: VLA-4 inh)
CCOC(=O)c1sc(=NC(=O)CCSc2ccccc2)n(C)c1C	NR1D1 modulator 27 | Rev-erbA confirm inactive
CCOC(=O)c1c(NC(=S)Nc2ccc(C)cc2)sc2c1CCC2	NR1D1 modulator 76 | Rev-erbA confirm 84 | RORg counter inactive
O=C1c2ccccc2S(=O)(=O)N1CC(O)COc1ccc(Cl)cc1 (configuration not stated)	none
CNC(=S)N(Cc1ccc(OC)cc1)Cc1cc2cc(C)ccc2[nH]c1=O	NR1D1 modulator 40 | Rev-erbA confirm 25
Cc1ccccc1CN1CCCCC(NC(=O)c2ccccc2)C1=O (configuration not stated)	none (no result: ABCB6 inh 2, PG9 binder, Granule exo inh, VLA-4 inh)
COc1ccccc1NS(=O)(=O)c1cc(NC(=O)CCNC(C)=O)ccc1C	none
CSc1cc(-c2ccc(Cl)cc2)[nH]c(=O)c1C#N	NR1D1 modulator 82 | Rev-erbA confirm inactive
COc1ccc(S(=O)(=O)N2CCOCC2)cc1NC(=O)c1cccc2c(=O)c(C)c(-c3ccccc3)oc12	NR1D1 modulator 69 | Rev-erbA confirm 37
COc1ccc(S[C@]2(C(=O)N3CCN(c4ncccn4)CC3)CC(=O)N(c3ccc4ccccc4c3)[C@@H]2c2ccc(OC)cc2)cc1	none (no result: ABCB6 inh 2, PG9 binder, Granule exo inh, VLA-4 inh)
C#CCN1CC(N(C)CCOC(=O)c2ccc([N+](=O)[O-])cc2)CS1(=O)=O (configuration not stated)	none (no result: ABCB6 inh 2, PG9 binder, Granule exo inh, VLA-4 inh)
Cc1ccc(C)c(CN2C(=O)C3CCCN3c3ccc(C#N)cc32)c1 (configuration not stated)	NR1D1 modulator 49 | Rev-erbA confirm 36
CC12CN3CC(C)(CN(C1)C3c1ccc(Br)cc1)C2=O (configuration not stated)	none
O=C1NC[C@@H]2CCCN2C1=O	none (no result: VLA-4 inh)
CN1C(=O)c2cc(NC(=O)Nc3ccccc3)ccc2OC[C@H]2O[C@@H](CC(=O)NCc3ccc(-c4ccccc4)cc3)CC[C@@H]21	none (no result: ABCB6 inh 2, PG9 binder, Granule exo inh, VLA-4 inh)
Nc1c(C(=O)Nc2ccccc2)sc2nc(N3CCOCC3)c3c(c12)CCCC3	none (no result: VLA-4 inh)
COc1ccc(/C=C/C(=O)Nc2ccc(OC)nc2)cc1	none
COc1ccc(C(=O)Nc2ccc(N3CCN(c4ccc(OC)cc4)CC3)c(C#N)c2)cc1	NR1D1 modulator 84 | Rev-erbA confirm 56
Cc1nc(NC(=O)c2cccc(-c3cc4ccccc4oc3=O)c2)ccc1Br	none
CCOC(=O)/C(=C/C=C1\Sc2cc(OCC)c(OCC)cc2N1CC)C(C)=O	NR1D1 modulator 32 | Rev-erbA confirm inactive
